Unmarked numbers belong to inactive results.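 How the source made its calls: active means viability at 10 µM of 29.74% or lower, 3 SD below the compound median; inactive means the rest.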

The values that follow come from PubChem BioAssay AID1004 (SRMLSC, 2008).

The nature of the assay: viability of HCT116 lacking mutant beta-catenin – cell-based, DP diverse set, validation, pilot screen (AID 1004). The following applies: HCT116 (mutant beta-catenin deleted) viability, CellTiter-Glo, 60 h; at 10 µM; active compounds read low.
Broadly, the viability is a read-out of living cells in per cent, often relative to untreated cells. In the case of `CC(=O)N[C@H]1C(O[C@@H]2O[C@H](C[C@@H](O)[C@H]3O[C@@H](N4CCC(=O)NC4=O)[C@H](O)[C@@H]3O)[C@H](O)[C@H](O)[C@H]2NC(=O)/C=C/CCCCCCCCCCC(C)C)OC(CO)[C@@H](O)[C@@H]1O` (stereo not given in full), the viability was 55.1%.

With `CC1=C(/C=C/C(C)=C/C=C/C(C)=C/C(=O)O)C(C)(C)CCC1`, the viability was 96.5%.

For `c1ccc2nc3ccccc3cc2c1`, the viability was 100%.

As for `COc1ccc2c3c1O[C@H]1C[C@@H](O)C=C[C@@]31CCN(C)C2`, the viability is 94%.

As for `CC(=O)[C@H]1[C@H](C#N)CC2C3CC=C4C[C@@H](O)CCC4(C)C3CCC21C` (stereo not given in full), the viability is 98.1%.

Regarding `NCC(=O)N[C@@H](CCCN=C(N)N)C(=O)NCC(=O)N[C@@H](CC(=O)O)C(=O)N[C@@H](CC(N)=O)C(=O)N1CC[C@@H](C(=O)O)C1`, the viability is 95.6%.

For `[O][C@H]1[C@@H](O)[C@@H](CO)O[C@@H](O[C@@H]2[C@@H]3OC[C@H]2O[C@H](O[C@@H]2[C@@H](O)[C@H](C[C@@H]4[C@@H]5OC[C@H]4O[CH][C@@H]5O)O[C@H](CO)[C@@H]2OS(=O)(=O)O)[C@@H]3OS(=O)(=O)O)[C@@H]1O`, the viability was 96.4%.

Turning to `COc1ccc(/C=C/c2cc(OC)cc(=O)o2)cc1`, the viability was 103%.

With `C=C1C(=O)[C@]23[C@H](O)[C@H]1CC[C@H]2[C@@]12COC3(O)[C@H](O)[C@@H]1C(C)(C)CC[C@@H]2O`, the viability was 88%.

Take `COc1ccc2c(c1)c(CC(=O)O)c(C)n2C(=O)c1ccc(Cl)cc1`: the viability was 101%.
